In PubChem BioAssay (Tox21):
“And” between values parts separate entries of the source, which are not always exact repeats. Identical values can stand only once. Results filed as inconclusive are left out. Where a call stands in place of a potency, no number is given. Some structures have more than one record in an assay (separate samples or runs), and their calls can disagree. The source made the active and inactive calls. Unless noted, calls follow the shape of the dose curve; as a rule, active = well fitted curve in the direction sought with a large enough effect in the repeat runs; inconclusive = weak or mixed curves; inactive = no such curve, though single readings can be large; an effect the other way counts as inactive or inconclusive.

Key:
[1] = qHTS assay to identify small molecule agonists of the estrogen receptor alpha (ER-alpha) signaling pathway in the presence of an antagonist - cell viability counter screen (AID 1259386);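 also: cells exposed to compounds for 22 h at 37 °C before the viability read; nearly all actives have a fitted effect of over 30% in size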; also: potency is read from the fitted curve at half-maximal effect
How it was run: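 Cytotoxicity was measured in parallel with the ERE-luciferase agonist screen, in the same wells. The cells were VM7Luc4E2, which endogenously express ER-alpha, and treatment was with compounds plus 10.0nM ICI-182,780 for 22hr.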

[2] = qHTS assay to identify small molecule antagonists of the TGF-beta/Smad signaling pathway - cell viability counter screen (AID 1346824); also: nearly all actives have a fitted effect of over 50% in size
How it was run: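 SBE-bla HEK 293T cells, incubated overnight, then compound plus 0.25 ng/mL TGF-beta1 (stock added) for 5 hr at 37 C. Viability was read in the same wells by CellTiter-Glo luminescence after 30 min at room temperature.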

[3] = qHTS assay to identify small molecule agonists of the TGF-beta/Smad signaling pathway - cell viability counter screen (AID 1346829); also: top concentration of the series differs between compounds; nearly all actives have a fitted effect of over 45% in size
How it was run: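 CellTiter-Glo luminescence readout; SBE-bla HEK 293T cells, overnight plating, compound 5 hr at 37 C/5% CO2, then bla substrate 2 hr RT, then CellTiter-Glo 30 min RT.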

[4] = qHTS assay to identify small molecule agonists of the TGF-beta/Smad signaling pathway (AID 1346859; active = well fitted activation curve with a large enough effect in the signal ratio in the repeat runs, not every such curve was filed as active; the % refers to the signal ratio; also: series mostly up to about 77 µM)
How it was run: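 After overnight seeding, SBE-bla HEK 293T cells are dosed with compounds in DMSO and kept 5 hr at 37 C, 5% CO2. LiveBLAzer-type FRET substrate is then applied for 2 hr at room temperature.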

[5] = target: Thyrotropin-releasing hormone receptor (Homo sapiens) (UniProt P34981); assay: qHTS assay to identify small molecule antagonists of the thyrotropin-releasing hormone receptor (TRHR) signaling pathway (AID 1346877; active = well fitted inhibition curve with a large enough effect in the repeat runs, not every such curve was filed as active; also: potency is read from the fitted curve at half-maximal effect)
Thyrotropin-releasing hormone receptor (Homo sapiens), sequence (P34981 whole entry, looked up): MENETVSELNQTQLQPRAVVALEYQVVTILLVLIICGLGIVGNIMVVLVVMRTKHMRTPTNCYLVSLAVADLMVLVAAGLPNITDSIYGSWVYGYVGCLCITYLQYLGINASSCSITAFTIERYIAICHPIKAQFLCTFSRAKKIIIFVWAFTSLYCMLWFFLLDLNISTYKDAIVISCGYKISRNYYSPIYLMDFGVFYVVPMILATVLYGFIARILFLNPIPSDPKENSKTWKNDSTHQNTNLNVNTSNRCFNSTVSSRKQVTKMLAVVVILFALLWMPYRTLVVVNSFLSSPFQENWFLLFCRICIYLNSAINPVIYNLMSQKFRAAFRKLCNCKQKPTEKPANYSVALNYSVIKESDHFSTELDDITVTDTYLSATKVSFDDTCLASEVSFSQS
How it was run: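 Antagonism is measured as suppression of the calcium response to 1 nM TRH in TRHR-HEK293 cells that have been dye-loaded for 2 h at 37 °C after overnight plating. Each compound is tested at 15 concentrations in triplicate.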

[6] = target: Thyrotropin-releasing hormone receptor (Homo sapiens) (UniProt P34981); assay: qHTS assay to identify small molecule agonists of the thyrotropin-releasing hormone receptor (TRHR) signaling pathway (AID 1346891; calls by dose curve; also: potency is read from the fitted curve at half-maximal effect;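 as to activation: HEK293 cells expressing TRHR with calcium dye readout; series mostly up to about 58 µM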)
How it was run: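 Compounds were tested as agonists at 15 concentrations, in triplicate, on TRHR-Hek293 cells; calcium-sensitive dye fluorescence was recorded for 3 min following addition.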

[7] = Human pregnane X receptor (PXR) small molecule agonists, qHTS cell viability counter screen (AID 1346977); also: nearly all actives have a fitted effect of over 50% in size; also: potency is read from the fitted curve at half-maximal effect
How it was run: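 Viability counter screen: CellTiter-Fluor signal in PXR-Luc HepG2 cells, 24hr compound exposure, 37C, 5% CO2.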

[8] = Caspase-3/7 induction in HepG2 cells by small molecules, qHTS assay (AID 1346978); also: nearly all actives have a fitted effect of over 15% in size; also: potency is read from the fitted curve at half-maximal effect
How it was run: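 Wild-type HepG2 cells, 2,000/well, settled 5 hr at 37 C and 5% CO2, then compound-treated for 17 hr; caspase-3/7 activity read by luminescent Caspase-Glo 3/7 after 30 min at room temperature.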

[9] = Caspase-3/7 induction in CHO-K1 cells by small molecules, qHTS cell viability counter screen (AID 1346979); also: nearly all actives have a fitted effect of over 35% in size; also: potency is read from the fitted curve at half-maximal effect
How it was run: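 Viability readout by fluorescence (CellTiter-Fluor) on wild-type CHO-K1 cells exposed for 16hr at 37C and 5% CO2 to compounds delivered in DMSO; reagent incubated 1hr before reading.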

[10] = Caspase-3/7 induction in CHO-K1 cells by small molecules, qHTS assay (AID 1346980); also: nearly all actives have a fitted effect of over 15% in size
How it was run: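 Wild-type CHO-K1 cells exposed to compounds for 17hr at 37 C, 5% CO2. Caspase-3/7 activity then measured by Caspase-Glo 3/7 luminescence after 30min at room temperature.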

[11] = Caspase-3/7 induction in HepG2 cells by small molecules, qHTS cell viability counter screen (AID 1346981); also: nearly all actives have a fitted effect of over 30% in size; also: potency is read from the fitted curve at half-maximal effect
How it was run: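 Cell viability is measured as a cytotoxicity counter screen alongside the Caspase-Glo 3/7 readout in identical wells. Wild-type HepG2 cells are treated with test compounds for 16 hr at 37 C before CellTiter-Fluor addition and a 1-hr incubation.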

[12] = target: Cytochrome P450 2D6 (Homo sapiens) (UniProt P10635); assay: Cytochrome P450 Family 2 Subfamily D Member 6 (CYP2D6) small molecule antagonists: luciferase reporter qHTS assay (AID 1671196); also: nearly all actives have a fitted effect of over 50% in size; also: potency is read from the fitted curve at half-maximal effect
Cytochrome P450 2D6 (Homo sapiens), sequence (P10635 whole entry, looked up): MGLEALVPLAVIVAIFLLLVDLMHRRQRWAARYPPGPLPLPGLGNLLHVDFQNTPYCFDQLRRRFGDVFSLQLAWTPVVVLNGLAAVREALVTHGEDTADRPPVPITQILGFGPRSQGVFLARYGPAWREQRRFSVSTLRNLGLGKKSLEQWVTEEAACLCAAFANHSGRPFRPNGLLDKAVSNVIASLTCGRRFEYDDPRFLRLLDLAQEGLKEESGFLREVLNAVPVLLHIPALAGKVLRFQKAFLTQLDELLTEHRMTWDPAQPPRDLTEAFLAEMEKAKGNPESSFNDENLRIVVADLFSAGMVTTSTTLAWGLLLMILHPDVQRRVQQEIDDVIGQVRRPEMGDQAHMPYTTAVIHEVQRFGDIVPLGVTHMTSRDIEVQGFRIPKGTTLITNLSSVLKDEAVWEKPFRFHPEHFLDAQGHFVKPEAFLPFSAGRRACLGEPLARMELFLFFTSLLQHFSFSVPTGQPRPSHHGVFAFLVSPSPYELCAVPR
How it was run: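 Enzyme and proluciferin substrate were first combined with test chemical for 10 min at room temperature. Adding NADPH regeneration solution started a 1 h reaction, stopped with luciferin detection reagent and read by luminescence 20 min later.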

[13] = target: Progesterone receptor (Homo sapiens) (UniProt P06401); assay: qHTS assay to identify small molecule antagonists of the progesterone receptor (PR) signaling pathway (AID 1346795; active = well fitted inhibition curve with a large enough effect in the signal ratio in the repeat runs, not every such curve was filed as active; the % refers to the signal ratio; also: potency is read from the fitted curve at half-maximal effect)
Progesterone receptor (Homo sapiens), sequence (P06401 whole entry, looked up): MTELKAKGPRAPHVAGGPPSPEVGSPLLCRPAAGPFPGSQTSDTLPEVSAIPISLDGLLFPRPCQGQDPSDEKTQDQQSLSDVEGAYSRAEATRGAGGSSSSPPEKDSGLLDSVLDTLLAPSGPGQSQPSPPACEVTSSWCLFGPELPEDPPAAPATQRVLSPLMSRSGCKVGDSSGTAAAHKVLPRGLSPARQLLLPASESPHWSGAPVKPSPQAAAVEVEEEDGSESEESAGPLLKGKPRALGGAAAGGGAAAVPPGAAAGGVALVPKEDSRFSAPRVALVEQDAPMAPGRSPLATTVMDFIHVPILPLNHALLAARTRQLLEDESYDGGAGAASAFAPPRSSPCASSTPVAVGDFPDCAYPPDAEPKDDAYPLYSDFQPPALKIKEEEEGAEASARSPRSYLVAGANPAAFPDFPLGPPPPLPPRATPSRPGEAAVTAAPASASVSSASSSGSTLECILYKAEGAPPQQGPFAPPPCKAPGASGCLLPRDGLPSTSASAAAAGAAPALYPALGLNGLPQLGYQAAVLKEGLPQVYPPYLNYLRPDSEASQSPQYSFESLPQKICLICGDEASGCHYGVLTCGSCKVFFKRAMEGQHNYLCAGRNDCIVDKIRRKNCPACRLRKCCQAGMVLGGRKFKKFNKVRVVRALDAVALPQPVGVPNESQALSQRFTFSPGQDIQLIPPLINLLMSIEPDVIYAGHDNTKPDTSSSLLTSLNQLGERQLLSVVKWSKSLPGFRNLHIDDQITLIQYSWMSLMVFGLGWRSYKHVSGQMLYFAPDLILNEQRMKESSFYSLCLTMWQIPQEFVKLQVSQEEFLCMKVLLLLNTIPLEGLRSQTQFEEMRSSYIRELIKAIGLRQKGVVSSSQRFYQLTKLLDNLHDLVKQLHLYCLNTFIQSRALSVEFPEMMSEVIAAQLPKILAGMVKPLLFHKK
How it was run: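 Fluorescence intensity measured 2 hr after adding beta-lactamase FRET substrate to PR-UAS-bla HEK293T cells that had been co-treated 16 hr with compound and 1 nM R5020 (final concentration) in 2% charcoal-stripped FBS.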

[14] = qHTS assay to identify small molecule antagonists of the progesterone receptor (PR) signaling pathway - cell viability counter screen (AID 1346798); also: nearly all actives have a fitted effect of over 50% in size; also: potency is read from the fitted curve at half-maximal effect
How it was run: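 CellTiter-Glo luminescence; PR-UAS-bla HEK293T, 3,000 cells/well; compound + R5020, 16 hr, 37C/5% CO2; 30 min RT before read.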

[15] = qHTS assay to identify small molecule agonists of the progesterone receptor (PR) signaling pathway - cell viability counter screen (AID 1346799; calls by dose curve; also: nearly all actives have a fitted effect of over 45% in size; also: potency is read from the fitted curve at half-maximal effect)
How it was run: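 In parallel with the beta-lactamase readout, cytotoxicity toward PR-UAS-bla HEK293T cells was measured by CellTiter-Glo luminescence following 16 hr compound incubation in 2% charcoal-stripped FBS medium.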

[16] = target: Nuclear receptor subfamily 1 group I member 2 (Homo sapiens) (UniProt O75469); assay: Human pregnane X receptor (PXR) small molecule agonists, qHTS assay (AID 1346982); also: nearly all actives have a fitted effect of over 35% in size; also: potency is read from the fitted curve at half-maximal effect
Nuclear receptor subfamily 1 group I member 2 (Homo sapiens), sequence (O75469 whole entry, looked up): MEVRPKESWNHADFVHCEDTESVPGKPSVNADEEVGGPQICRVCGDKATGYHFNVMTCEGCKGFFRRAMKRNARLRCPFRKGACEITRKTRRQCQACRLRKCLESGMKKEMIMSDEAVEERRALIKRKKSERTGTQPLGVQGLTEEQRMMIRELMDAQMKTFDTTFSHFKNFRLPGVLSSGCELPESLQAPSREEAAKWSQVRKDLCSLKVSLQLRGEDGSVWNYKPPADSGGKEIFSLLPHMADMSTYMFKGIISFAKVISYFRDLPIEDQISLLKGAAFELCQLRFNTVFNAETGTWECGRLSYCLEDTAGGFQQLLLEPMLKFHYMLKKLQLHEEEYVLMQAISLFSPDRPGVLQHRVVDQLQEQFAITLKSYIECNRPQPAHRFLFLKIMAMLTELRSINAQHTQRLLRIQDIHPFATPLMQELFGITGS
How it was run: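 Cells: HepG2 stably carrying PXR-Luc. Medium held 5% charcoal-stripped FBS. Compounds in DMSO added after 5 hr plating, incubated 24 hr, then luminescence quantified with ONE-Glo.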

[17] = target: Nuclear receptor subfamily 1 group I member 2 (Rattus norvegicus) (UniProt Q9R1A7); assay: Rat pregnane X receptor (rPXR) activation by small molecules, qHTS assay (AID 1346983); conditions: rPXR luciferase reporter cells, One-Glo luminescence, 24 h; max activation: stronger effect = higher value; also: nearly all actives have a fitted effect of over 20% in size; also: potency is read from the fitted curve at half-maximal effect
Nuclear receptor subfamily 1 group I member 2 (Rattus norvegicus), sequence (Q9R1A7 whole entry, looked up): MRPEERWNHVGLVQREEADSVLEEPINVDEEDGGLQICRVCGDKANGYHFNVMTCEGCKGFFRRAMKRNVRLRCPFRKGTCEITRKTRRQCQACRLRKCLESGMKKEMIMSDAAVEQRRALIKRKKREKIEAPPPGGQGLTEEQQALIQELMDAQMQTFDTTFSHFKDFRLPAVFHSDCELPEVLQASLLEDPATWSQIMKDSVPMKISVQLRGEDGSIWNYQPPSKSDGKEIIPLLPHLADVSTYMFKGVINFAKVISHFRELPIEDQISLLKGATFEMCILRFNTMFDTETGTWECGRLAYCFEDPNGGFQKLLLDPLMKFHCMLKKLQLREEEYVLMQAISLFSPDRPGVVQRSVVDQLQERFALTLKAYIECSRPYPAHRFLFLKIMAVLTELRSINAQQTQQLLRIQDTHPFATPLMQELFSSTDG
How it was run: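 Cell-based rPXR activation assay: rPXR cells, 2,000 per well, rested 5hr at 37 C, then exposed to compounds in DMSO for 24 hr at 37 C. Luciferase activity read by One-Glo luminescence after 30 min at room temperature.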

[18] = target: Nuclear receptor subfamily 1 group I member 2 (Homo sapiens) (UniProt O75469); assay: CYP3A4 induction through human pregnane X receptor (PXR) by small molecules, qHTS assay (AID 1346984); also: nearly all actives have a fitted effect of over 40% in size
How it was run: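 Quantitative HTS in DPX-2 cells, i.e. HepG2 transfected with PXR response element and CYP3A4-promoter luciferase. Compounds in DMSO incubated 24hr at 37C; then P450-Glo CYP3A4 substrate, 3uM final, 3hr; One-Glo luminescence.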

[19] = target: Nuclear receptor subfamily 1 group I member 2 (Homo sapiens) (UniProt O75469); assay: Human pregnane X receptor (PXR) activation by small molecules, qHTS assay (AID 1346985); also: nearly all actives have a fitted effect of over 40% in size; also: potency is read from the fitted curve at half-maximal effect
How it was run: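 DPX-2 cells (HepG2 co-transfected with a PXR response element and a CYP3A4-promoter luciferase construct) were seeded at 2,000 per well, rested 5 hr at 37C, then exposed to DMSO-dissolved compounds for 24 hr. Activation was read as luciferase luminescence.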

SMILES	Potency [1]	Potency [2]	Potency [3]	outcome [4]	Potency [5]	Potency [6]	Potency [7]	Potency [8]	Potency [9]	Potency [10]	Potency [11]	Potency [12]	Potency [13]	Potency [14]	Potency [15]	Potency [16]	max activation [17]	Potency [18]	Potency [19]	Potency [17]
C[C@]12CC[C@@H]3c4ccc(O)cc4CC[C@H]3[C@@H]1CC[C@H]2O	inactive	inactive	inactive	inactive	inactive	inactive	inactive	11.1 µM (active)	49.4 µM (active) and 54.5 µM (active)	inactive	inactive	inactive	–	–	–	–	–	–	–	–
CC(=O)Oc1c(C)c(C)c2c(c1C)CC[C@@](C)(CCC[C@H](C)CCC[C@H](C)CCCC(C)C)O2	inactive	–	inactive	inactive	inactive	inactive	inactive	inactive	inactive	inactive	inactive	inactive	inactive	inactive	inactive	inactive	-0.642% (inactive) and -1.19% (inactive)	inactive	inactive	–
CC(C)[C@@H]1CC[C@@H](C)CC1=O	inactive	–	inactive	inactive	–	–	inactive	inactive	inactive	inactive	inactive	inactive	inactive	inactive	inactive	inactive	-3.74% (inactive)	inactive	inactive	–
O=C(CCCN1CCC(O)(c2ccc(Cl)cc2)CC1)c1ccc(F)cc1	inactive	–	inactive	inactive	inactive	inactive	27.3 µM (active) and 23.7 µM (active)	54.5 µM (active) and inactive	61.1 µM (active) and inactive	inactive	48.6 µM (active) and inactive	–	–	inactive	inactive	–	–	–	–	–
Nc1ccc(N)c(Cl)c1	61.1 µM (active)	inactive	inactive	inactive	inactive and 30.2 µM (active)	inactive and 4.9 µM (active)	–	inactive	61 µM (active) and 54.5 µM (active)	inactive	68.5 µM (active)	12.6 µM (active) and 22.4 µM (active)	27.3 µM (active)	–	inactive	21.6 µM (active) and 48.6 µM (active)	–	–	–	–
C=C[C@@]1(C)CC(=O)[C@]2(O)[C@@]3(C)[C@@H](O)CCC(C)(C)[C@@H]3[C@H](O)[C@H](OC(C)=O)[C@@]2(C)O1	inactive	–	inactive	inactive	–	–	inactive	inactive	68.6 µM (active)	inactive	inactive	63.3 µM (active) and inactive	–	24.3 µM (active) and 15 µM (active)	12.2 µM (active) and 16.8 µM (active)	–	–	–	–	5.01 µM (active)
Oc1ccc(C(c2ccc(O)cc2)C(Cl)(Cl)Cl)cc1	inactive	inactive	inactive	inactive	inactive	inactive	inactive	inactive	54.5 µM (active)	inactive	–	inactive	12.1 µM (active)	–	inactive	inactive and 61.1 µM (active)	–	–	–	–
Oc1c(Cl)ccc(Cl)c1Cl	inactive	–	inactive	inactive	inactive	inactive	inactive	inactive	inactive	inactive	inactive	71 µM (active)	inactive	–	inactive	inactive	–	–	–	–
c1ccc2ncccc2c1	inactive	–	inactive	inactive	inactive	inactive	inactive	inactive	inactive	inactive	inactive	inactive	inactive	inactive	inactive	inactive	–	–	–	–
CC1(C)O[C@@H]2C[C@H]3[C@@H]4C[C@H](F)C5=CC(=O)C=C[C@]5(C)[C@@]4(F)[C@@H](O)C[C@]3(C)[C@]2(C(=O)CO)O1	inactive	inactive	inactive	inactive	inactive	inactive	inactive	inactive	inactive	inactive	inactive	inactive	inactive	inactive	–	24.3 µM (active) and 8.41 µM (active)	–	–	15.8 µM (active)	11.2 µM (active)
IC(I)I	inactive	inactive	inactive	inactive	inactive	inactive	inactive	inactive	inactive	inactive	inactive	–	inactive	–	inactive	inactive	-1.04% (inactive)	–	inactive	–
O=C1OC2(c3ccccc31)c1cc(I)c(O)c(I)c1Oc1c2cc(I)c(O)c1I	13.3 µM (active) [middle of 4 runs]	–	inactive	inactive	inactive	19.7 µM (active) [middle of 4 runs]	7.78 µM (active) [middle of 4 runs]	inactive	10.5 µM (active) [middle of 4 runs]	inactive	13.3 µM (active) [middle of 4 runs]	28.3 µM (active) and 36 µM (active)	inactive	–	inactive	inactive	–	–	–	–
CCCCCCCC/C=C\CCCCCCCC(=O)O	inactive	inactive	inactive	inactive	inactive	inactive	inactive	inactive	inactive	inactive	inactive	inactive	–	inactive	inactive	inactive	-0.693% (inactive)	inactive	inactive	–
CC(C)(C)c1cccc(C(C)(C)C)c1O	inactive	inactive	inactive	inactive	–	–	inactive	inactive	inactive	inactive	inactive	39 µM (active) and inactive	inactive	inactive	–	59.8 µM (active) and inactive	–	–	–	–
